# In the library only some 4.7% were active in any assay of this set; here they are far more common.
# tim10-1 inh: growth inhibitors of tim10-1 mutant yeast, primary screen, luminescence, uHTS; S. cerevisiae tim10-1 ts strain growth, BacTiter-Glo, 24 h; 330,000 tested, 2.2% active; inhibition, % at 20 µM; AID 463190, 2010;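 active = inhibition of at least 40%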;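 also: mutant grown at 25 °C; 0% = DMSO wells with yeast and 100% = wells holding no yeast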
# SKKanGAS inh: S. pyogenes SKKanGAS growth inhibitors in kanamycin, primary screen, streptokinase expression inhibitor project, SKKanGAS strain, BacTiter-Glo luminescence; inhibition, % at 7.5 µM; 6 h; 300,000 tested, 1.3% active;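 active = mean replicate score, as percent of positive control median, at least 50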;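 also: strain carries kanamycin resistance gene driven by streptokinase promoter and grows in 40 µg/ml kanamycin; loss of luminescence reflects streptokinase promoter inhibition or plain growth inhibition; 0% = median of DMSO wells and 100% = positive control at its reference dose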
# EBI2 block: EBI2 receptor antagonists, beta-arrestin recruitment, primary screen, cell-based, luminescence, 7a,25-OHC stimulation, uHTS; G-protein coupled receptor 183 (Homo sapiens), P32249; 7a,25-OHC stimulated; inhibition, % at 5 µM; 360,000 tested, 0.81% active; in the data active = inhibition above about 38%;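 also: enzyme fragment complementation signal reports receptor beta-arrestin coupling in cells; 0% = agonist plus DMSO wells and 100% = wells without agonist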
# Target sequence (P32249 whole entry, looked up, the tested form may be a part): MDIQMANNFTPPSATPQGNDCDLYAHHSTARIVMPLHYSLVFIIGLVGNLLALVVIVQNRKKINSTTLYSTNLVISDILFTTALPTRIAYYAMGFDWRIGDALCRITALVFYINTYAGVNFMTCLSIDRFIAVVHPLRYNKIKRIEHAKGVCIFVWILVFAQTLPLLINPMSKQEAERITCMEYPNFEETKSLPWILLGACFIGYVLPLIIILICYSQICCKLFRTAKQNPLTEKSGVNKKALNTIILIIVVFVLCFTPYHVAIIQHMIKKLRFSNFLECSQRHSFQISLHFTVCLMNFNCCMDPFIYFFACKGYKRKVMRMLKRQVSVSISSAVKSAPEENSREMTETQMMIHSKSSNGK
# TIM10 inh: growth inhibitors of isogenic TIM10 control yeast, primary screen, counter-screen for tim10-1 yeast inhibitor project, luminescence, uHTS; inhibition, % at 10 µM; 330,000 tested, 1.4% active; S. cerevisiae TIM10 strain growth, BacTiter-Glo luminescence, 24 h;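 active = inhibition of 40% or more at the single tested concentration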;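 also: wild-type TIM10 isogenic control strain grown at permissive 25 °C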
# tim23-1 inh: growth inhibitors of tim23-1 mutant yeast, primary screen, luminescence, uHTS. S. cerevisiae tim23-1 growth, BacTiter-Glo luminescence, 24 h. inhibition, % at 20 µM. 330,000 tested, 1.3% active. AID 463212, 2010;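 active = growth inhibition of the mutant yeast at or above 50%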;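 also: temperature-sensitive mutant grown at 25 °C; plate controls were DMSO-treated mutant yeast for no effect and medium wells lacking yeast for full effect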
# PfHsp90 set2: growth inhibition of PfHsp90-expressing yeast, primary screen, antimalarial PfHsp90 inhibitor project, S. cerevisiae, BacTiter-Glo luminescence, single point, set 2 | inhibition, % at 9.4 µM | 310,000 tested, 0.32% active | BacTiter-Glo ATP, 48 h; yeast lacking PDR1 and PDR3 efflux regulators;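 active = every replicate shows inhibition above about 80%, whatever the replicate mean, limit read from the data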;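 also: 0% = DMSO neutral controls and 100% = 20 µM radicicol positive controls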
# tim10-1 conf: growth inhibitors of tim10-1 mutant yeast, confirmation, single concentration, luminescence, S. cerevisiae. shares compounds with tim10-1 inh. S. cerevisiae tim10-1 ts strain growth, BacTiter-Glo, 24 h. inhibition, % at 20 µM. 7,400 tested, 56% active;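 active = inhibition of yeast growth at or above a set limit in either of two repeat tests at 20 µM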;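 also: tim10-1 mutant grown at permissive 25 °C to find synthetic lethal compounds; 0% = DMSO yeast wells and 100% = medium wells without yeast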
# tim10 confirm: growth inhibitors of wild-type TIM10 yeast, confirmation, counter-screen for tim10-1 synthetic lethality project, single concentration, luminescence, S. cerevisiae; shares compounds with TIM10 inh; S. cerevisiae tim10 strain growth, BacTiter-Glo luminescence, 24 h; inhibition, % at 10 µM; 4,600 tested, 63% active;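 active = inhibition of yeast growth at or above a set limit in either of two replicates at 10 µM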;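 also: this counterscreen used the strain with wild-type TIM10; 0% = yeast with DMSO and 100% = medium wells lacking yeast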
# tim23-1 confirm: tim23-1 mutant yeast growth inhibitors, confirmation, luminescence, single concentration; shares compounds with tim23-1 inh; S. cerevisiae tim23-1 growth, BacTiter-Glo luminescence, 24 h; inhibition, % at 20 µM; 4,400 tested, 83% active;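 active = inhibition above about 39% in either of two replicate wells at 20 µM, limit read from the data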;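 also: temperature-sensitive tim23-1 mutant grown at 25 °C; 0% = DMSO wells with yeast and 100% = medium wells without yeast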
# Starred values were filed as active, the others as inactive; . = no result shown.
SMILES,tim10-1 inh,SKKanGAS inh,EBI2 block,TIM10 inh,tim23-1 inh,PfHsp90 set2,tim10-1 conf,tim10 confirm,tim23-1 confirm
O=C(O)C1(c2ccccc2)CCN(S(=O)(=O)c2ccc(Br)cc2)CC1,-10.7,-5.2,2.2,3.5,5.9,-12.4,.,.,.
O=C(O)c1ccc(Oc2nc3ccccc3s2)cc1,.,.,-5.8,.,.,21.8,.,.,.
COc1ccc(N2C(=O)C(Cl)=C(Oc3cccc(OC)c3)C2=O)cc1,72.3*,.,12.7,75.4*,53.4*,1.6,56.8*,81.5*,4.5
O=C(O)Cn1nc2c3c(cccc3c1=O)-c1ccccc1-2,6.9,-3.9,-7.5,4.8,4.1,-9.2,.,.,.
CC(=O)c1ccc(C2CC(OCCF)=CC(=O)O2)cc1 (configuration not stated),.,.,0.7,.,.,.,.,.,.
CC(=O)Nc1nc(-c2ccc([N+](=O)[O-])cc2)cs1,-6.8,-7.4,-3.3,7.5,-4.2,24.5,.,.,.
CCOc1ccc(C(C)(C)C)cc1S(=O)(=O)N1CC(C)OC(C)C1 (configuration not stated),43.6*,-3.9,-0.4,32.0,55.0*,-12.6,27.9,.,42.1*
COc1cc(C(=O)O[C@H]2CC(C)=CC[C@@]3(C)CC[C@@](O)(C(C)C)[C@H]23)ccc1O,50.2*,13.8,5.8,29.0,54.3*,-27.3,39.5*,.,57.3*
Cc1cccc(C)c1NC(=O)C1(C)CN(S(C)(=O)=O)CC(=O)N1CCc1ccccc1F (configuration not stated),.,.,3.8,.,.,.,.,.,.
Cc1cccc(NC(=O)/C(C#N)=C/c2ccccc2Cl)n1,52.5*,1.3,-11.5,42.5*,70.8*,22.7,24.5,32.5*,62.5*
CCCCn1nnc(NC(=O)c2ccc(-c3cccc(Cl)c3)o2)n1,49.7*,-2.6,6.2,45.0*,71.7*,-31.3,51.0*,47.3*,74.1*
Cc1ncc(CO)c2cc(C(=O)Nc3ccccc3Cl)c(=Nc3cccc(C(N)=O)c3)oc12,15.6,40.9,-9.8,3.9,-0.4,-19.5,.,.,.
Cc1ccccc1/C(N)=N/OC(=O)/C=C/c1ccccc1,75.9*,-9.6,17.4,76.3*,72.7*,-2.0,51.5*,68.0*,56.2*
N#Cc1sc(NCc2cccc(Cl)c2)nc1Cl,58.4*,-0.3,4.4,43.8*,69.1*,-50.4,48.9*,43.2*,57.5*
Cc1ccccc1OCCCC(=O)Nc1nccs1,-7.4,2.7,4.5,-13.4,16.1,4.7,.,.,.
CC(=O)Nc1ccc2nc(-c3ccccc3)cn2c1,-21.0,2.0,-10.5,-1.9,1.4,-33.4,.,.,.
CN(C)CCN(C(=O)c1cc(Cl)sc1Cl)c1nc2ccc(F)cc2s1,7.8,-15.4,-1.4,5.2,7.1,-39.5,.,.,.
COc1ccc(/C=C(/C(=O)c2ccc(Cl)cc2Cl)n2cncn2)cc1,63.5*,-5.4,-7.3,76.8*,75.5*,7.4,70.1*,77.8*,49.0*
Oc1ccc2ccccc2c1/C=N/c1nc2c(s1)CCCC2,15.0,-2.7,-14.0,13.4,32.8,20.3,.,.,.
Cc1ccccc1C(=O)Oc1ccc2ccc(O)cc2c1,48.9*,2.0,-2.5,33.6,51.1*,-24.7,45.8*,.,49.0*
CCN(CC)S(=O)(=O)c1cccc(NC2=NCC(C)S2)c1 (configuration not stated),12.7,-5.2,3.6,9.9,19.6,.,.,.,.
CNc1nc(SCc2ccccc2Cl)nc2c1CCCC2,41.9*,34.0,3.5,46.3*,54.3*,-20.4,42.9*,44.7*,59.7*
CNc1nc(N)c([N+](=O)[O-])c(Nc2cccc(F)c2)n1,52.4*,-4.0,-6.5,66.6*,80.5*,12.0,48.0*,79.2*,79.0*
CC(C)CCNC(=S)Nc1ccc([N+](=O)[O-])cc1,73.5*,1.6,0.4,51.6*,59.8*,14.1,67.5*,-40.5,55.7*
CC1CCCCN1C(=O)CN1CCN(S(=O)(=O)c2ccc(Br)cc2Cl)CC1 (configuration not stated),42.7*,.,-1.6,29.3,51.6*,-9.7,26.7,.,43.4*
SMILES,tim10-1 inh,SKKanGAS inh,EBI2 block,TIM10 inh,tim23-1 inh,PfHsp90 set2,tim10-1 conf,tim10 confirm,tim23-1 confirm
Cc1cc2c(N=NC(=O)C3CC3c3ccccc3)c(O)[nH]c2cc1Br (configuration not stated),20.2,12.5,25.8,33.5,30.8,1.2,.,.,.
CCc1cccc(NS(=O)(=O)c2ccc3c(c2)NC(=O)CO3)c1,-2.4,-0.4,-2.1,-0.7,9.2,-4.9,.,.,.
CN1c2ccccc2C(C)(C)C12C=Cc1cc(O)ccc1O2 (configuration not stated),51.9*,6.5,12.6,43.2*,54.5*,.,41.2*,42.3*,52.4*
COc1ccc(CCN2C(=O)N[C@@H](C(C)C)C2=O)cc1,17.1,1.2,-7.9,-9.7,10.4,-3.0,.,.,.
COc1ccc([C@H]2CC(=O)C=C(c3ccc(O)cc3)C2)cc1OC,8.9,.,17.8,6.3,25.8,-13.3,.,.,.
O=[N+]([O-])c1ccccc1-c1cc(-c2cc(Cl)ccc2O)n[nH]1,.,13.4,34.3,.,.,58.4,.,.,.
CCN1CCC(Nc2ccnc3cc(Cl)ccc23)CC1,-156.6,-4.7,1.1,-218.8,-193.2,-8.3,.,.,.
Fc1ccc(-c2csc3ncnc(Cl)c23)cc1,26.4,-11.5,5.4,-14.9,24.2,10.0,.,.,.
Nc1nc(-c2ccc3c(c2)CCCC3)cs1,59.0*,.,1.6,32.3,51.5*,2.8,44.5*,.,53.7*
CC(=O)NC(C)c1cc(Cl)c2cccnc2c1O (configuration not stated),40.8*,.,-1.9,21.2,53.4*,-2.9,20.7,.,38.2
Oc1ccc(-c2nccc(-c3ccc(F)cc3)n2)cc1,51.9*,7.5,12.2,34.2,62.2*,-31.7,53.8*,.,-15.8
COCCn1nnnc1CN1CCC(Cc2ccccc2)CC1,9.5,1.5,-11.5,-5.9,14.7,14.6,.,.,.
CC(C)CNC(=S)NC(=O)c1ccc([N+](=O)[O-])cc1,40.0,-3.0,3.4,25.8,52.7*,-31.7,32.1*,.,42.5*

# Screens deposited in PubChem by several laboratories.
